A selection: hits, their analogues and other compounds. The true share with any hit is near 32%.
CYP2C19 act: cytochrome P450 2C19 (human) activation | P33261 | recombinant CYP2C19, luciferin-H EGE luminescence; stronger effect = higher value; 0 = fully inhibited enzyme, 1 = untreated enzyme | activation factor at 5 µM | 96,000 tested, under 10 active;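 active = activation factor of at least 2 at 5 µM in the primary screen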;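 note: 0 = wells with 2.5 mM tranylcypromine and 1 = vehicle-only wells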
Target sequence (P33261 whole entry, looked up): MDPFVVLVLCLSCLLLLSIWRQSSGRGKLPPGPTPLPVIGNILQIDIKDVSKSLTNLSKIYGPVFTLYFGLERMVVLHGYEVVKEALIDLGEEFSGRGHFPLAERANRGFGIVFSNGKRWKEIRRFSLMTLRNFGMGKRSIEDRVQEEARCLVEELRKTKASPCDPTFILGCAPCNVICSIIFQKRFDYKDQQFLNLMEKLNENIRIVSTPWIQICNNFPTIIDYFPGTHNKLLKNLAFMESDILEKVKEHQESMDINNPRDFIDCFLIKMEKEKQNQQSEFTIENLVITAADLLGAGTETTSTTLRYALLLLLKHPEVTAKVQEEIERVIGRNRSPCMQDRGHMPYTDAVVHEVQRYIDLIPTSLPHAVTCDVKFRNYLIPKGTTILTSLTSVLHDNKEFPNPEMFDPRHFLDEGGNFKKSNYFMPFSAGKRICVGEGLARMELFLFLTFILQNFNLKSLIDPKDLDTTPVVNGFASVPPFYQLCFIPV
PostGolgi yeast: growth inhibition of a yeast mutant, post-Golgi transport screen | post-Golgi transport phenotypic cell assay | 98,000 compounds, 0.9% hits | inhibition, % at 10 µM | AID 739;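 note: yeast cells grown in 1536-well plates; yeast grown about 18 h at 30C before absorbance read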
CYP2C9 act: CYP2C9 (human) activation. 96,000 compounds, 1.4% hits. P11712. activation factor at 5 µM. recombinant CYP2C9, luciferin-H conversion, luminescence; stronger effect = higher value; factor 1 = untreated enzyme, 0 = blocked;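 active = activation factor of 2 or more for CYP2C9 at a 5 µM dose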;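 note: 0 = sulfaphenazole-blocked wells and 1 = vehicle-only wells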
CYP2C19 inh: blocks human cytochrome P450 2C19 | P33261 | 96,000 compounds, 21% hits | CYP2C19 Supersomes, luciferin-H EGE luminescence, 30 min | inhibition, % at 5 µM | AID 778;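 active = CYP2C19 inhibition above a set limit at 5 µM in the primary screen, cut at about 50% in these data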;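 note: plate controls were negative control wells for no effect and 2.5 mM tranylcypromine positive control for full effect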
CYP2C9 inhib: human CYP2C9 inhibition | AID 777 | 96,000 compounds, 20% hits | inhibition, % at 5 µM | CYP2C9 Supersomes, luciferin-H conversion, luminescence;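 active = blocking of liver enzyme CYP2C9 beyond about 50% at 5 µM, limit read from the data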
PostGolgi ctrl: yeast control strain growth, post-Golgi counter-screen; inhibition, % at 10 µM; efflux-deficient yeast background strain, growth absorbance A615, 16 h; 98,000 compounds, 5% hits
* marks the source's active call; other numbers are inactive results; / = not tested or not shown. Cut-off read from the data, not from the text of the source, unless noted: active = inhibition above about 30%; inactive = the rest.

SMILES	CYP2C19 act	PostGolgi yeast	CYP2C9 act	CYP2C19 inh	CYP2C9 inhib	PostGolgi ctrl
CCOC(=O)c1ccc(NCc2ccc3c(c2)OCO3)cc1	0.7	-6.0	0.5	31.7	49.9	1.9
COc1cc(-c2nc3cnccn3c2Nc2ccccc2)ccc1O	0.6	6.8	0.5	41.6	51.2*	20.0
O=C1CC(C(=O)Nc2ccc(C(=O)O)cc2)C(c2ccccc2)O1 (centres undefined)	1.1	1.7	1	-8.7	3.2	12.6
Cc1ccc(C(=O)Nc2ccc(OCc3ccccc3)cc2)cc1[N+](=O)[O-]	0.8	-2.3	1	23.5	-1.5	13.4
Cc1c(C(=O)NCc2ccc3c(c2)OCO3)oc2ccc(S(=O)(=O)N3CCCC3)cc12	1	-17.8	0.5	3.4	48.5	10.0
O=c1cc(NCc2ccccc2)c2ccccc2o1	0.3	-4.9	1	66.0*	-1.1	9.9
CCOC(=O)C1=C(C)N2C(=C(C#N)[C@@H]1c1ccc(C(=O)OC)cc1)SC[C@@]2(O)C(C)(C)C	0	-6.7	0	97.3*	98.3*	5.0
CC(C(=O)N1c2ccccc2Sc2ccccc21)n1nnc(-c2cccs2)n1 (centres undefined)	0.5	5.5	0.2	50.7*	82.8*	31.8*
O=C(CN1C(=O)NC2(CCc3ccccc32)C1=O)c1ccc2c(c1)OCCO2 (centres undefined)	0.4	6.1	0	57.6*	95.7*	-1.7
CC(C)NC(=O)c1ccccc1NC(=O)CCS(=O)(=O)Cc1ccccc1	1	-0.6	0.2	4.4	76.1*	0.0
CCc1cc(C)cc(OCCNC(=O)c2ncn[nH]2)c1	0.5	2.1	1.7	48.9	-65.5	-0.9
CCN(CC)S(=O)(=O)c1ccc2[nH]cc(C(=O)NCCCN3CCCCC3C)c(=O)c2c1 (centres undefined)	1	11.6	0.9	-3.4	9.9	-4.1
CCc1c(C)nc2ncnn2c1N1CCC(C(=O)Nc2ccc(C)cc2)CC1	0.7	25.3	0.4	29.3	58.9*	0.9
Cn1cc(-c2nnnn2-c2cccc(C(F)(F)F)c2)c(C(F)(F)F)n1	0	-22.2	0.6	98.5*	41.8	-3.9
CCOc1cc(C(=S)N2CCOCC2)ccc1OS(=O)(=O)c1ccc(NC(C)=O)cc1	0.3	-1.1	0.4	71.2*	61.2*	4.7
O=c1c2sc3nc(N4CCOCC4)c4c(c3c2nnn1Cc1ccccc1)CCCC4	1	-0.8	1	1.9	3.3	31.5*
Cc1ccc(CNS(=O)(=O)/C=C/c2ccc3c(c2)OCO3)cc1	0	12.7	0.8	99.0*	19.3	4.5
CC(C)(C)c1ccc(C(=O)NNc2cc(N3CCCCC3)nc(N3CCCCC3)n2)cc1	0.9	15.8	0.4	14.6	60.7*	27.0
CCc1ccccc1OCC(=O)NC1CCCC1	0.1	-2.4	0.6	92.9*	35.9	11.5
CCCCNC(=O)Cn1c(-c2ccc(OC)cc2)noc1=O	0.3	13.6	0.7	65.1*	34.6	6.4
CC(C)Oc1ccc(C(=O)N/N=C/c2ccc(-c3ccc(S(=O)(=O)Nc4ncccn4)cc3)o2)cc1	0.8	8.3	0.2	18.9	83.8*	4.5
CCN(CC)c1ccc(NC(=O)COC(=O)C23CCC(=O)N2c2ccccc2S3)cc1 (centres undefined)	0.9	8.0	0.7	7.7	33.3	-4.1
O=C(O)CCS(=O)(=O)c1cccc2cccnc12	1.1	3.3	1	-6.1	1.3	8.8
CCOC(=O)C(NS(=O)(=O)c1ccccc1)(C(F)(F)F)P(=O)(OCC(C)C)OCC(C)C (centres undefined)	0.9	-4.2	0.8	9.7	15.9	5.6
Cc1ccc(C(c2nnnn2CCc2ccccc2)N2CCSCC2)cc1 (centres undefined)	0.7	/	0.9	25.3	7.7	23.6
SMILES	CYP2C19 act	PostGolgi yeast	CYP2C9 act	CYP2C19 inh	CYP2C9 inhib	PostGolgi ctrl
CCC(=O)Nc1ccccc1C(=O)OCC(=O)c1ccc2ccccc2c1	0.1	-0.8	0.3	89.9*	69.2*	-0.2
CCn1c(SCC(=O)Nc2cccc(F)c2)nc2c(c1=O)SC(C)C2 (centres undefined)	/	1.9	/	/	/	-2.9
COCCOc1ccc(C(F)(F)F)cc1Nc1nc2ccccc2o1	0.7	-2.7	0.6	30.5	38.5	54.1*
CCN(CC(=O)NCc1ccccn1)S(=O)(=O)c1ccc(Cl)cc1	0.6	4.4	0.9	40.3	5.4	27.3
Cc1ccc(C2CC(c3ccccc3)=NN2C(=S)Nc2ccccc2)o1 (centres undefined)	0.7	28.6	0.4	33.8	56.0*	13.8
Cc1nc(N)c(C#N)c(-c2ccccc2)c1C	0.8	-1.1	0.8	16.6	21.8	31.3*
COc1ccc(OC)c(-c2cc(C(=O)N3CCCc4ccccc43)no2)c1	0.6	-2.3	0.9	44.2	5.0	37.0*
CCOc1ccc(OCc2ccc(C(=O)N3CCc4ccccc4C3)o2)cc1	0.5	-11.1	0.7	50.9*	30.6	14.0
CCCOC(=O)Nc1cc(OC)c(Cl)cc1OC	0.1	-0.5	0.5	89.0*	46.6	3.3
O=C(/C=C/c1ccc(Cl)c(Cl)c1)n1cccn1	0.9	-8.6	1	5.9	0.2	2.7
Cc1ccc(CNC(=O)CS(=O)Cc2nc(-c3ccccc3C)oc2C)cc1 (centres undefined)	0.6	0.2	0.8	40.5	23.7	10.9
Cc1ccc(NC(=S)NC(NC(=O)c2ccco2)C(Cl)(Cl)Cl)cc1 (centres undefined)	0.8	4.7	0.1	18.4	92.4*	14.3
COc1ccccc1N=c1oc2c(OC)cccc2cc1C(=O)NCc1ccco1	0.3	10.0	0.4	65.8*	61.5*	0.1
Cc1cccc(-n2ccnc2SCC(=O)Nc2nccs2)c1C	0.5	2.9	0.5	52.9*	47.3	27.3
O=C1CC(C(=O)Nc2ccc(O)c(C(=O)O)c2)C(c2ccccc2)O1 (centres undefined)	1.1	1.1	0.7	-14.7	29.3	0.0
CSCCC(NC(=O)c1occc1C)C(=O)O (centres undefined)	1.2	8.9	1.2	-20.2	-24.3	22.6
CC(C)C(=O)Nc1ncc(C(F)(F)F)cc1Cl	1.1	4.3	0.9	-7.5	7.1	9.2
O=C(CSc1nnc(-c2ccco2)o1)NC(=O)C1COc2ccccc2O1 (centres undefined)	0.4	-10.4	1.9	61.0*	-89.6	-14.9
CCCc1cc(-c2[nH]ncc2-c2ccc3c(c2)OCCCO3)c(O)cc1O	0	9.6	0	100.0*	100.0*	18.9
CCNC(=O)/C(=C/c1ccc2c(c1)OCO2)NC(=O)c1ccc(Br)cc1	0.7	2.5	0.7	31.6	25.7	5.2
COc1cccc(NC(=O)C(OC(=O)/C=C/c2ccc3c(c2)OCO3)c2ccccc2)c1 (centres undefined)	0.7	3.2	0.3	28.7	69.1*	10.2
Cc1sc2nc(SCC(=O)N3CCOCC3)[nH]c(=O)c2c1C	0.9	5.8	1	6.9	3.2	-9.4
